# From PubChem BioAssay (EPA / NIEHS)
# Inconclusive results are not listed. Active and inactive are the calls of the source. The calls were made as follows, unless noted: active = hit-call score of the fitted dose curve at least 0.9, where 1 is the maximum; inactive = score below 0.9.
# Experiments:
# [1] = read-out: Phosphatase and tensin (PTEN), PTEN (gene 5728); test: LTEA_HepaRG_PTEN: Life Technologies and Expression Analysis (LTEA) Assay for Phosphatase and tensin (PTEN) using HepaRG (AID 2283523); conditions: mRNA level, 48 h; actives raise or lower the signal
# Outline: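 Expression of PTEN is quantified in the human liver line HepaRG following two days of dosing (top concentration 100 uM, half-log dilutions, 0.5% DMSO). Values derive from bidirectional curve fitting relative to DMSO controls.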
# [2] = read-out: solute carrier (SLC22A1), SLC22A1 (gene 6580); test: LTEA_HepaRG_SLC22A1: Life Technologies and Expression Analysis (LTEA) Assay for solute carrier (SLC22A1) using HepaRG (AID 2283524); conditions: mRNA level, 48 h; actives raise or lower the signal;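 as to AC50: differentiated human HepaRG liver cells in serum-free induction medium; TaqMan qRT-PCR normalized to ACTB GAPDH and POLR2A housekeeping genes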
# Outline: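 Transcript induction or suppression of SLC22A1 in human HepaRG cultures is scored after 48 h chemical treatment, with DMSO (0.5%) as baseline for bidirectional fitting. Concentrations span eight half-log points topping at 100 uM.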
# [3] = read-out: Pyruvate Dehydrogenase Kinase 4 (PDK4), PDK4 (gene 5166); test: LTEA_HepaRG_PDK4: Life Technologies and Expression Analysis (LTEA) Assay for Pyruvate Dehydrogenase Kinase 4 (PDK4) using HepaRG (AID 2283525); conditions: mRNA level, 48 h; actives raise or lower the signal
# Outline: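 Eight-point, half-log concentration series (max 100 uM, 0.5% DMSO) applied to differentiated HepaRG cells for 48 h in duplicate. Endpoint: PDK4 mRNA induction or repression by qRT-PCR against DMSO baseline.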
# [4] = read-out: NAD(P)H dehydrogenase [quinone] 1 (NQO1), NQO1 (gene 1728); test: LTEA_HepaRG_NQO1: Life Technologies and Expression Analysis (LTEA) Assay for NAD(P)H dehydrogenase [quinone] 1 (NQO1) using HepaRG (AID 2283526); conditions: mRNA level, 48 h; actives raise or lower the signal
# Outline: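 qRT-PCR read-out (Fluidigm TaqMan), normalized to three housekeeping genes, after 48 h chemical exposure of HepaRG cells. Concentrations: eight points, top 100 uM, half-log steps, 0.5% DMSO vehicle. Gain or loss of signal fitted relative to DMSO.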
# [5] = read-out: Nuclear factor erythroid 2-related factor 2 (Homo sapiens) (UniProt Q16236); test: LTEA_HepaRG_NFE2L2: Life Technologies and Expression Analysis (LTEA) Assay for Nuclear factor erythroid 2-related factor 2 (NFE2L2) Transcription Factor using HepaRG (AID 2283527); conditions: mRNA level, 48 h; actives raise or lower the signal;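 also: TaqMan qRT-PCR transcript level normalised to ACTB GAPDH and POLR2A housekeeping genes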
# Outline: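 Human liver HepaRG line treated in duplicate for 48 h with an eight-point series topping at 100 uM. Gene expression of NFE2L2 by qRT-PCR, bidirectionally fitted against the vehicle control.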
# [6] = read-out: succinate dehydrogenase complex iron sulfur subunit B (SDHB), SDHB (gene 6390); test: LTEA_HepaRG_SDHB: Life Technologies and Expression Analysis (LTEA) Assay for succinate dehydrogenase complex iron sulfur subunit B (SDHB) using HepaRG (AID 2283528); conditions: mRNA level, 48 h; actives raise or lower the signal
# Outline: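 HepaRG, 48 h exposure, 8-pt half-log series from 100 uM in 0.5% DMSO, duplicates. Readout: SDHB mRNA by Fluidigm qRT-PCR vs housekeeping genes; bidirectional fit relative to DMSO.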
# [7] = read-out: Signal transducer and activator of transcription 3 (Homo sapiens) (UniProt P40763); test: LTEA_HepaRG_STAT3: Life Technologies and Expression Analysis (LTEA) Assay for Signal transducer and activator of transcription (STAT3) using HepaRG (AID 2283529); conditions: mRNA level, 48 h; actives raise or lower the signal
# Outline: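 In this transcriptional endpoint, HepaRG cultures receive test chemicals at up to 100 uM for 48 h, tested in duplicate. STAT3 mRNA is normalized to ACTB, GAPDH and POLR2A.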
# [8] = read-out: solute carrier (SLCO1B1), SLCO1B1 (gene 10599); test: LTEA_HepaRG_SLCO1B1: Life Technologies and Expression Analysis (LTEA) Assay for solute carrier (SLCO1B1) using HepaRG (AID 2283530); conditions: mRNA level, 48 h; actives raise or lower the signal
# Outline: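 Gain or loss of SLCO1B1 mRNA is fitted against the 0.5% DMSO vehicle in human HepaRG liver cells treated 48 h at up to 100 uM in half-log steps. Expression comes from qRT-PCR normalized to endogenous controls.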
# [9] = read-out: sulfotransferase 2A1 (SULT2A1), SULT2A1 (gene 6822); test: LTEA_HepaRG_SULT2A1: Life Technologies and Expression Analysis (LTEA) Assay for sulfotransferase 2A1 (SULT2A1) using HepaRG (AID 2283531); conditions: mRNA level, 48 h; actives raise or lower the signal
# Outline: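 Cells were plated and cultured 48 h, switched to serum-free induction medium, then dosed in duplicate for 48 h (8 concentrations, max 100 uM). RNA was isolated and SULT2A1 expression measured by qRT-PCR; gain or loss of signal fitted relative to DMSO.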
# [10] = read-out: Transforming Growth Factor (TGFA), TGFA (gene 7039); test: LTEA_HepaRG_TGFA: Life Technologies and Expression Analysis (LTEA) Assay for Transforming Growth Factor (TGFA) using HepaRG (AID 2283532); conditions: mRNA level, 48 h; actives raise or lower the signal
# Outline: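 Gene expression of TGFA was quantified by qRT-PCR after human HepaRG cells were treated for 48 h with test chemicals (eight concentrations, highest 100 uM, 0.5% DMSO). Activity in either direction was fitted relative to DMSO.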
# [11] = read-out: Transforming Growth Factor (TGFB1), TGFB1 (gene 7040); test: LTEA_HepaRG_TGFB1: Life Technologies and Expression Analysis (LTEA) Assay for Transforming Growth Factor (TGFB1) Transporter using HepaRG (AID 2283533); conditions: mRNA level, 48 h; actives raise or lower the signal
# Outline: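 Expression change of TGFB1 in human HepaRG cells is measured after a 48 h chemical exposure, up to 100 uM in 0.5% DMSO vehicle. Curves are fitted in both directions relative to the DMSO baseline.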
# TIMP1, TIMP1 (gene 7076) = test: LTEA_HepaRG_TIMP1: Life Technologies and Expression Analysis (LTEA) Assay for TIMP1 using HepaRG (AID 2283534); conditions: mRNA level, 48 h; actives raise or lower the signal;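 also: TaqMan qRT-PCR signal normalized to ACTB GAPDH and POLR2A housekeeping genes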
# Outline: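 We dosed human liver HepaRG cultures for 48 hours with up to 100 uM test chemical and measured TIMP1 expression by qRT-PCR. Activity in either direction is fitted relative to the 0.5% DMSO vehicle.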
# [12] = read-out: Tumor necrosis factor receptor 1 (TNFRSF1A), TNFRSF1A (gene 7132); test: LTEA_HepaRG_TNFRSF1A: Life Technologies and Expression Analysis (LTEA) Assay for Tumor necrosis factor receptor 1 (TNFRSF1A) using HepaRG (AID 2283535); conditions: mRNA level, 48 h; actives raise or lower the signal
# Outline: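 Expression of TNFRSF1A in human HepaRG liver cells was measured by qRT-PCR 48 h after chemical dosing (maximum 100 uM). Bidirectional curve fitting used 0.5% DMSO as baseline.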
# [13] = read-out: Thyroid Hormone Responsive (THRSP), THRSP (gene 7069); test: LTEA_HepaRG_THRSP: Life Technologies and Expression Analysis (LTEA) Assay for Thyroid Hormone Responsive (THRSP) using HepaRG (AID 2283536); conditions: mRNA level, 48 h; actives raise or lower the signal
# Outline: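 Cell model: human HepaRG, approx. 100,000 cells/well, 0.5% DMSO vehicle. Exposure lasts 48 h; phenobarbital 1 mM serves as induction positive control. Gene expression is measured by qRT-PCR against three endogenous control genes.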
# [14] = read-out: Cellular tumor antigen p53 (Homo sapiens) (UniProt P04637); test: LTEA_HepaRG_TP53: Life Technologies and Expression Analysis (LTEA) Assay for Tumor Protein P53 (TP53) using HepaRG (AID 2283537); conditions: mRNA level, 48 h; actives raise or lower the signal
# Outline: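 HepaRG, 48 h exposure, top 100 uM, half-log 8-point, 0.5% DMSO vehicle, duplicates. Read: TP53 mRNA by TaqMan qRT-PCR, normalised to ACTB/GAPDH/POLR2A; bidirectional fit vs DMSO.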
# [15] = read-out: UDP glucuronosyltransferase (UGT1A1), UGT1A1 (gene 54658); test: LTEA_HepaRG_UGT1A1: Life Technologies and Expression Analysis (LTEA) Assay for UDP glucuronosyltransferase (UGT1A1) using HepaRG (AID 2283538); conditions: mRNA level, 48 h; actives raise or lower the signal
# Outline: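 HepaRG, 48 h chemical exposure (top 100 uM, half-log 8-pt, 0.5% DMSO vehicle), duplicate wells; qRT-PCR (TaqMan, Fluidigm array) for UGT1A1 mRNA, housekeeping-normalized; bidirectional curve fit vs DMSO baseline.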
# [16] = read-out: UDP glucuronosyltransferase (UGT1A6), UGT1A6 (gene 54578); test: LTEA_HepaRG_UGT1A6: Life Technologies and Expression Analysis (LTEA) Assay for UDP glucuronosyltransferase (UGT1A6) using HepaRG (AID 2283539); conditions: mRNA level, 48 h; actives raise or lower the signal
# Outline: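 Endpoint is UGT1A6 transcript induction or loss in a human liver cell line, quantified by TaqMan qRT-PCR 48 h after dosing. Concentrations ran from 100 uM downward in half-log steps in 0.5% DMSO; activity was fitted in both directions versus vehicle.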
# [17] = read-out: X-box binding protein 1 (XBP1), XBP1 (gene 7494); test: LTEA_HepaRG_XBP1: Life Technologies and Expression Analysis (LTEA) Assay for X-box binding protein 1 (XBP1) using HepaRG (AID 2283540); conditions: mRNA level, 48 h; actives raise or lower the signal
# Outline: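 Human HepaRG monolayers receive test chemical for 48 h across an eight-point half-log series starting at 100 uM. XBP1 mRNA gain or loss is scored against DMSO by qRT-PCR.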
# [18] = LTEA_HepaRG_LDH_cytotoxicity: Cytotoxicity Assessment in the Life Technologies and Expression Analysis (LTEA) Assay (AID 2283563; active = hit-call score of the fitted dose curve at least 0.9, where 1 is the maximum;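 as to AC50: LDH activity released into spent culture medium as a marker of cell death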)
# Outline: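 Human HepaRG hepatic cells are treated with test chemicals for 48 h at up to 100 uM in 0.5% DMSO. Cytotoxicity is scored from medium LDH against the vehicle control.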
# [19] = ATG_XTT_Cytotoxicity: Cytotoxicity Assessment in the Attagene TRANS-FACTORIAL HepG2 Assay (AID 2283584; active = hit-call score of the fitted dose curve at least 0.9, where 1 is the maximum)
# Outline: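 Transfect HepG2 with GAL4-UAS reporter units, dose compound, incubate 24 h, then measure viable cell number by XTT. Fit concentration response against DMSO baseline.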
# Chain of Nuclear factor erythroid 2-related factor 2 (Homo sapiens) (Q16236 whole entry, looked up): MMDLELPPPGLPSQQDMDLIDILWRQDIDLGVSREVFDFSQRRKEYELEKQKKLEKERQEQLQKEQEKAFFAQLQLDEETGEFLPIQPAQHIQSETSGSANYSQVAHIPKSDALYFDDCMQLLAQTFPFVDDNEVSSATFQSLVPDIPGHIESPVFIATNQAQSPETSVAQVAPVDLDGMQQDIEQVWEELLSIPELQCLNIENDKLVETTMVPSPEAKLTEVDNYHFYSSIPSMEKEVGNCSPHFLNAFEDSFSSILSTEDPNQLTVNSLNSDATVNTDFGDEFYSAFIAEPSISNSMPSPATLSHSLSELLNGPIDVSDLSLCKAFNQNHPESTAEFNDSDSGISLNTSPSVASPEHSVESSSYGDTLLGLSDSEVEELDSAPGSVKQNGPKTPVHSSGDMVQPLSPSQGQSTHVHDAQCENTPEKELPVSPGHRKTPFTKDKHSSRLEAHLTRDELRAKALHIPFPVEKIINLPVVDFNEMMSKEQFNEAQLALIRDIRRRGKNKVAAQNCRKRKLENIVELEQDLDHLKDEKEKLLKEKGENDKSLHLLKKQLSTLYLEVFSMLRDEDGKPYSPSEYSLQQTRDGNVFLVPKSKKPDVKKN
# Chain of Signal transducer and activator of transcription 3 (Homo sapiens) (P40763 whole entry, looked up): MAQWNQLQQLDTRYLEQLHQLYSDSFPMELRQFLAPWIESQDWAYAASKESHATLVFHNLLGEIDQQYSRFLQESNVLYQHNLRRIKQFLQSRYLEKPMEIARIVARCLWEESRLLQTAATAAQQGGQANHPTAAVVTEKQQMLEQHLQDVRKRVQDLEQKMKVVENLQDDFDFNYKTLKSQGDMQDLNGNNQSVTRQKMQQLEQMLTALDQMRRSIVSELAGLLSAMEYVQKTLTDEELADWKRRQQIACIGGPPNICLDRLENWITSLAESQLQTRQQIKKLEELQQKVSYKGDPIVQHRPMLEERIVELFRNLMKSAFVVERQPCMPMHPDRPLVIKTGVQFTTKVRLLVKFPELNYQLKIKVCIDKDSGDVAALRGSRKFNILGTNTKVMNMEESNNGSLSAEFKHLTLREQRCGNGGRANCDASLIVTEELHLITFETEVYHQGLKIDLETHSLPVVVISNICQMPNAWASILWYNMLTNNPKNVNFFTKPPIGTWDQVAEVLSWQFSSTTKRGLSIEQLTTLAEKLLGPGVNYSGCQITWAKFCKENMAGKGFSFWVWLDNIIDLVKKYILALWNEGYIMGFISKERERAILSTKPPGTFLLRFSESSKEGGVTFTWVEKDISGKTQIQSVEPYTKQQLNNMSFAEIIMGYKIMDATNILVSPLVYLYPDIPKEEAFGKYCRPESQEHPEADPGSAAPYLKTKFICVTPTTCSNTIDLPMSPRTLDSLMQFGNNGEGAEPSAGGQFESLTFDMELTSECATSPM
# Chain of Cellular tumor antigen p53 (Homo sapiens) (P04637 whole entry, looked up): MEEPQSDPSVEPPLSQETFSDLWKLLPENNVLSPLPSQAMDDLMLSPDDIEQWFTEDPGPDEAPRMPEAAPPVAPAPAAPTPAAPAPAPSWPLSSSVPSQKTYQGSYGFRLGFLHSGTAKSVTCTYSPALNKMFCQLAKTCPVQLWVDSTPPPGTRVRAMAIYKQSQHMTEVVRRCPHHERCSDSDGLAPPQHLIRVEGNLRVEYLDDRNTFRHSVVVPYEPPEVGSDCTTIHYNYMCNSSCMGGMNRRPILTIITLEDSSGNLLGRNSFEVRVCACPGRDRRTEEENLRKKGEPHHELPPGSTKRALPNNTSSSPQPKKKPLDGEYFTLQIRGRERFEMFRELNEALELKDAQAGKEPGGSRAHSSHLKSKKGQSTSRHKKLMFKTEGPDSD
smiles,measurement,setting,value
O=C(O)c1cccc(C[C@@H]2COc3ccc(OCc4nc5cc(F)ccc5s4)cc3[C@@H]2O)c1,outcome,[1],inactive
same,AC50,[2],93.4 µM (active)
same,outcome,[3],inactive
same,outcome,[4],inactive
same,outcome,[5],inactive
same,outcome,[6],inactive
same,outcome,[7],inactive
same,AC50,[8],92.3 µM (active)
same,outcome,[9],inactive
same,outcome,[10],inactive
same,outcome,[11],inactive
same,outcome,"TIMP1, TIMP1 (gene 7076)",inactive
same,outcome,[12],inactive
same,AC50,[13],80.5 µM (active)
same,outcome,[14],inactive
same,outcome,[15],inactive
same,outcome,[16],inactive
same,outcome,[17],inactive
same,AC50,[18],75.6 µM (active)
NC(N)=O,outcome,[1],inactive
same,outcome,[2],inactive
same,outcome,[3],inactive
same,outcome,[4],inactive
same,outcome,[5],inactive
same,outcome,[6],inactive
same,outcome,[7],inactive
same,outcome,[8],inactive
same,outcome,[9],inactive
same,outcome,[10],inactive
same,outcome,[11],inactive
same,outcome,"TIMP1, TIMP1 (gene 7076)",inactive
same,outcome,[12],inactive
same,outcome,[13],inactive
same,outcome,[15],inactive
same,outcome,[16],inactive
same,outcome,[17],inactive
same,outcome,[19],inactive
CC[C@H](C)C(=O)O[C@H]1C[C@H](O)C=C2C=C[C@H](C)[C@H](CC[C@@H](O)C[C@@H](O)CC(=O)O)[C@H]21,outcome,[1],inactive
same,outcome,[2],inactive
same,outcome,[3],inactive
same,outcome,[4],inactive
same,outcome,[5],inactive
same,outcome,[6],inactive
same,outcome,[7],inactive
same,outcome,[8],inactive
same,outcome,[9],inactive
same,outcome,[10],inactive
same,outcome,[11],inactive
same,outcome,"TIMP1, TIMP1 (gene 7076)",inactive
same,outcome,[12],inactive
same,AC50,[13],21.9 µM (active)
same,outcome,[15],inactive
same,outcome,[16],inactive
same,outcome,[17],inactive
same,outcome,[19],inactive
C[C@@H](Oc1ccc(CNC(=O)c2cccnc2Oc2ccc3c(c2)OCO3)c(F)c1)C(=O)O,outcome,[1],inactive
same,outcome,[2],inactive
same,AC50,[3],50 µM (active)
same,outcome,[4],inactive
same,outcome,[5],inactive
same,outcome,[6],inactive
same,outcome,[7],inactive
same,outcome,[8],inactive
same,outcome,[9],inactive
same,outcome,[10],inactive
same,outcome,[11],inactive
same,outcome,"TIMP1, TIMP1 (gene 7076)",inactive
same,outcome,[12],inactive
same,outcome,[13],inactive
same,outcome,[15],inactive
same,outcome,[16],inactive
same,outcome,[17],inactive
same,outcome,[18],inactive
